# From publication PMC5540273 (PLoS ONE, 2017)
# Where two headings read alike, the source gives them in different places.
# Experiments:
# TAOK1 = details: concentration: 1 μM, replicates: in singlicate; n = 1
# TAOK2 = details: concentration: 1 μM, replicates: in singlicate; n = 1
# TAOK3 = details: concentration: 1 μM, replicates: in singlicate; n = 1
# TBK1 = details: concentration: 1 μM, replicates: in singlicate; n = 1
# TEC = details: concentration: 1 μM, replicates: in singlicate; n = 1
# TESK1 = details: concentration: 1 μM, replicates: in singlicate; n = 1
# TGFBR1 = details: n = 1
# TGFBR2 = details: concentration: 1 μM, replicates: in singlicate; n = 1
# TIE1 = details: concentration: 1 μM, replicates: in singlicate; n = 1
# TIE2 = tested on: T1, TIE2; details: concentration: 1 μM, replicates: in singlicate; n = 1
# T1 construct: gene TEK
# TLK1 = details: concentration: 1 μM, replicates: in singlicate; n = 1
# TLK2 = details: concentration: 1 μM, replicates: in singlicate; n = 1
# TNIK = details: concentration: 1 μM, replicates: in singlicate; n = 1
# TNK1 = details: concentration: 1 μM, replicates: in singlicate; n = 1
# TNK2 = details: concentration: 1 μM, replicates: in singlicate; n = 1
# TNNI3K = details: concentration: 1 μM, replicates: in singlicate; n = 1
# TRKA = tested on: T2, TRKA; details: concentration: 1 μM, replicates: in singlicate; n = 1
# T2 construct: gene NTRK1
# TRKB = details: concentration: 1 μM, replicates: in singlicate; n = 1
# TRKC = tested on: T3, TRKC; details: concentration: 1 μM, replicates: in singlicate; n = 1
# T3 construct: gene NTRK3
# TRPM6 = details: concentration: 1 μM, replicates: in singlicate; n = 1
# [1] = concentration: 1 μM, replicates: in singlicate
# 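Also: KINOMEscan kinase panel screen.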
smiles,measurement,setting,value
Cc1ccccc1-c1cc(-c2c[nH]nc2-c2ccccn2)ccn1 [GW680061],%Inh,TAOK1,0%
same,%Inh,TAOK2,0%
same,%Inh,TAOK3,0%
same,%Inh,TBK1,0%
same,%Inh,TEC,15%
same,%Inh,TESK1,24%
same,%Inh,TGFBR1; 1 µM,5%
same,%Inh,TGFBR2,0%
same,%Inh,TIE1,6%
same,%Inh,TIE2,0%
same,%Inh,TLK1,0%
same,%Inh,TLK2,0%
same,%Inh,TNIK,8%
same,%Inh,TNK1,0%
same,%Inh,TNK2,16%
same,%Inh,TNNI3K,0%
same,%Inh,TRKA,0%
same,%Inh,TRKB,0%
same,%Inh,TRKC,16%
same,%Inh,TRPM6,0%
COc1cccc(CNC(=O)NC2CCN(c3ccnc(Nc4ccc(F)cc4)n3)C2)c1 (stereo not shown) [GSK1379723],%Inh,TAOK1,0%
same,%Inh,TAOK2,0%
same,%Inh,TAOK3,0%
same,%Inh,TBK1,0%
same,%Inh,TEC,7%
same,%Inh,TESK1,100%
same,%Inh,TGFBR1; [1],21%
same,%Inh,TGFBR2,0%
same,%Inh,TIE1,24%
same,%Inh,TIE2,0%
same,%Inh,TLK1,0%
same,%Inh,TLK2,0%
same,%Inh,TNIK,0%
same,%Inh,TNK1,0%
same,%Inh,TNK2,16%
same,%Inh,TNNI3K,4%
same,%Inh,TRKA,0%
same,%Inh,TRKB,0%
same,%Inh,TRKC,5%
same,%Inh,TRPM6,0%
COc1ccc2cc(-c3nc(-c4ccccc4C(C)C)[nH]c3-c3ccncc3)ccc2c1 [SB-660566],%Inh,TAOK1,0%
same,%Inh,TAOK2,0%
same,%Inh,TAOK3,0%
same,%Inh,TBK1,0%
same,%Inh,TEC,17%
same,%Inh,TESK1,32%
same,%Inh,TGFBR1; [1],80%
same,%Inh,TGFBR2,42%
same,%Inh,TIE1,69%
same,%Inh,TIE2,97%
same,%Inh,TLK1,0%
same,%Inh,TLK2,0%
same,%Inh,TNIK,0%
same,%Inh,TNK1,32%
same,%Inh,TNK2,14%
same,%Inh,TNNI3K,15%
same,%Inh,TRKA,0%
same,%Inh,TRKB,13%
same,%Inh,TRKC,1%
same,%Inh,TRPM6,18%
O=C(Nc1n[nH]c2nc(-c3cccs3)c(Br)cc12)C1CCCC1 [SB-743341],%Inh,TAOK1,0%
same,%Inh,TAOK2,0%
same,%Inh,TAOK3,0%
same,%Inh,TBK1,0%
same,%Inh,TEC,0%
same,%Inh,TESK1,25%
same,%Inh,TGFBR1; [1],19%
same,%Inh,TGFBR2,7%
same,%Inh,TIE1,33%
same,%Inh,TIE2,15%
same,%Inh,TLK1,0%
same,%Inh,TLK2,0%
same,%Inh,TNIK,0%
same,%Inh,TNK1,0%
same,%Inh,TNK2,0%
same,%Inh,TNNI3K,0%
same,%Inh,TRKA,16%
same,%Inh,TRKB,22%
same,%Inh,TRKC,9%
same,%Inh,TRPM6,0%
CC(=O)c1c(C)c2cnc(Nc3ccn(C)n3)nc2n(C2CCCC2)c1=O,%Inh,TAOK1,0%
same,%Inh,TAOK2,0%
same,%Inh,TAOK3,0%
same,%Inh,TBK1,0%
same,%Inh,TEC,0%
same,%Inh,TESK1,4%
same,%Inh,TGFBR1; [1],0%
same,%Inh,TGFBR2,0%
same,%Inh,TIE1,0%
same,%Inh,TIE2,0%
same,%Inh,TLK1,1%
same,%Inh,TLK2,0%
same,%Inh,TNIK,0%
same,%Inh,TNK1,54%
same,%Inh,TNK2,24%
same,%Inh,TNNI3K,16%
same,%Inh,TRKA,29%
same,%Inh,TRKB,0%
same,%Inh,TRKC,0%
same,%Inh,TRPM6,0%
Nc1nccc(-c2c(-c3ccc(F)cc3)ncn2C2CCN(Cc3ccccc3)CC2)n1 [SB-219980],%Inh,TAOK1,31%
same,%Inh,TAOK2,0%
same,%Inh,TAOK3,10%
same,%Inh,TBK1,0%
same,%Inh,TEC,0%
same,%Inh,TESK1,0%
same,%Inh,TGFBR1; [1],7%
same,%Inh,TGFBR2,12%
same,%Inh,TIE1,1%
same,%Inh,TIE2,0%
same,%Inh,TLK1,0%
same,%Inh,TLK2,0%
same,%Inh,TNIK,96.5%
same,%Inh,TNK1,35%
same,%Inh,TNK2,10%
same,%Inh,TNNI3K,0%
same,%Inh,TRKA,0%
same,%Inh,TRKB,0%
same,%Inh,TRKC,0%
same,%Inh,TRPM6,0%
COc1ccc(CSc2nnc(-c3ccc4c(c3)CCO4)o2)cc1,%Inh,TAOK1,0%
same,%Inh,TAOK2,0%
same,%Inh,TAOK3,0%
same,%Inh,TBK1,11%
same,%Inh,TEC,0%
same,%Inh,TESK1,0%
same,%Inh,TGFBR1; [1],0%
same,%Inh,TGFBR2,0%
same,%Inh,TIE1,0%
same,%Inh,TIE2,0%
same,%Inh,TLK1,0%
same,%Inh,TLK2,0%
same,%Inh,TNIK,0%
same,%Inh,TNK1,0%
same,%Inh,TNK2,0%
same,%Inh,TNNI3K,0%
same,%Inh,TRKA,0%
same,%Inh,TRKB,0%
same,%Inh,TRKC,0%
same,%Inh,TRPM6,0%
Fc1ccc(-c2nc3n(c2-c2ccncc2)CCS3)cc1 [GI98581],%Inh,TAOK1,0%
same,%Inh,TAOK2,0%
same,%Inh,TAOK3,0%
same,%Inh,TBK1,5%
same,%Inh,TEC,1%
same,%Inh,TESK1,23%
same,%Inh,TGFBR1; [1],26%
same,%Inh,TGFBR2,8%
same,%Inh,TIE1,19%
same,%Inh,TIE2,0%
same,%Inh,TLK1,0%
same,%Inh,TLK2,0%
same,%Inh,TNIK,18%
same,%Inh,TNK1,0%
same,%Inh,TNK2,11%
same,%Inh,TNNI3K,2%
same,%Inh,TRKA,11%
same,%Inh,TRKB,0%
same,%Inh,TRKC,17%
same,%Inh,TRPM6,23%
